HP1b chromo inh – HP1-beta chromodomain-methylated histone interaction inhibition | P83916 | AlphaScreen HP1-beta / biotin-H3K9me3 peptide binding | Potency, µM (series often up to 114 µM), actives largely listed as inhibitors | actives 0.56% (n = 390,000) | AID 540317; further: nearly all actives have a fitted effect of over 70% in size
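AlphaScreen: HP1-beta (50 nM) preformed 30 min with biotin-H3(1-18)K9me3 peptide (50 nM) in PBS pH 7.4, 0.01% Tween-20. Compound added for 30 min at RT, then streptavidin donor/nickel chelate acceptor beads (10 ug/mL) for 30 min.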
G9a block – blocks human histone lysine methyltransferase G9a | G9a H3K9 monomethylation, AlphaScreen, 2 h | Potency, µM (top dose mostly 102 µM), actives largely listed as inhibitors | actives 8.8% (n = 350,000) | AID 504332; further: nearly all actives have a fitted effect of over 75% in size
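AlphaScreen detection with an anti-monomethyl H3K9 antibody quantified product after a 2 h room-temperature reaction containing 500 nM biotinylated H3K9 peptide, 20 µM SAM and 20 nM enzyme, which had been preincubated 15 min with compound.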
JMJD2A Tudor inh – inhibitors of human JMJD2A Tudor domain. actives 4.4% (n = 390,000). O75164. Potency, µM (titrated, usually from 114 µM), most hits filed as inhibitors. AID 504339. AlphaScreen JMJD2A-Tudor / H3K4me3 peptide binding; further: nearly all actives have a fitted effect of over 50% in size
BAZ2B inh – inhibitors of human BAZ2B bromodomain; Q9UIF8; AlphaScreen BAZ2B-H3K14Ac peptide displacement; Potency, µM (doses to about 114 µM), usual class: inhibitors; actives 4.4% (n = 360,000); AID 504333; further: nearly all actives have a fitted effect of over 60% in size
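Compounds, titrated to a top concentration of 110 uM, were incubated 30 min at room temperature with preformed BAZ2B/acetyl-K14 H3 peptide complex (50 nM each). Proximity signal was measured by AlphaScreen after 20 min with beads.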
PI5P4K alpha inh – inhibitors of human PI5P4K alpha | P48426 | PI5P4Kalpha enzyme, ADP-Glo luminescence, 60 min; active compounds read low | max response, % | actives 1.2% (n = 330,000) | AID 652105; active means max response of -50% or lower; inconclusive means between -30% and -50%; inactive means -30% or higher; further: value at the top dose of about 77 µM
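Luminescence from ADP-Glo served as readout of PI5P4Kalpha activity in a qHTS format. Reaction: enzyme, substrate, compound, ATP at 5 microM final, 60 min at RT.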
PLK1 PBD inh – inhibitors of human PLK1 polo-box domain binding; Plk1 PBD binding of FITC phosphopeptide, fluorescence polarization; actives 2.8% (n = 360,000); Potency, µM, usual class: inhibitors; P53350; further: series mostly up to about 57 µM; nearly all actives have a fitted effect of over 65% in size
A number is an active result; – = inactive; ? = inconclusive; · = no result given; [ ] = dose if it differs, or a comment. Sampled rows, rich in hits. Any-hit rate of the full collection: about 12%. Unless noted, the call rests on the fitted dose curve; in most records, active means well fitted curve in the direction sought with a large enough effect; inconclusive means small, poorly fitted or top-dose-only effect, or another doubt; inactive means no such curve, though single readings can be large; an effect the other way counts as inactive or inconclusive.

SMILES | HP1b chromo inh | G9a block | JMJD2A Tudor inh | BAZ2B inh | PI5P4K alpha inh | PLK1 PBD inh
COc1cccc(C(C[N+](=O)[O-])c2c(C)[nH]n(-c3ccccc3)c2=O)c1 (stereo not drawn) | – | 10µM | – | ? | – | 29.9µM
CCCc1cc(-c2n[nH]c(=S)n2C(C)c2ccccc2)cs1 (stereo not drawn) | – | ? | – | – | · | –
O=c1[nH]c(=S)[nH]c2c1C(c1ccc(F)cc1)OC(CCOCc1ccccc1)C2 (stereo not drawn) | · | · | · | · | – | –
CC(C)OCCCn1c(-c2ccco2)nc2nc3ccccc3nc21 | – | ? | – | – | · | –
COc1ccc(C(=O)CN2CCN(S(=O)(=O)c3cccc([N+](=O)[O-])c3)CC2)cc1OC | – | 8.9µM | – | – | – | –
CCOc1cc(C(=O)NCCc2ccc(S(N)(=O)=O)cc2)cc(OCC)c1OCC | – | · | ? | – | – | 30µM
CCN1CCN(c2ccc(NC(=O)CCc3c(C)nc4c(-c5ccccc5)c(C)nn4c3C)cc2)CC1 | – | 79µM | ? | – | – | –
NC(=O)c1oc2ccccc2c1NC(=O)C1CC(=O)N(c2ccccc2)C1 (stereo not drawn) | – | 45µM | – | – | – | –
O=C(NC(=S)Nc1ccc(F)c(Cl)c1)C1CC1 | – | 56µM | – | – | – | –
CCOC(=O)N1CCC(NC(=O)c2ccc3c(c2)N=C(C)c2ccccc2S3)CC1 | – | – | ? | – | – | 26.7µM
CC(=O)Nc1cc(-c2cccc(N)c2)cn2c(-c3ccccc3)cnc12 | · | · | · | · | – | –
O=C(c1ccccc1)c1coc2ccc(O)c(CN3CCOCC3)c12 | – | – | –[11.4 µM] | – | – | 21.2µM
CC(=O)N1CCc2cc(S(=O)(=O)N3CCN(S(=O)(=O)c4c(F)cccc4F)CC3)ccc21 | · | · | – | · | · | ·
COc1ccc(NC(=O)C(CCCCNC(=O)OC(C)(C)C)NC(=O)OCc2ccccc2)cc1 (stereo not drawn) | – | 3.5µM | ? | ? | – | –
c1coc(CNC2CCCCC2)c1 | – | ? | 7.08µM | ? | – | –
CCOC(=O)C1CCCN(C(=O)Cc2ccc(OC)c(OC)c2)CC1 (stereo not drawn) | · | · | · | · | – | –
CNS(=O)(=O)c1ccc(NC(=O)c2cc(-c3ccncc3)nc3ccc(Cl)cc23)cc1 | – | · | – | – | – | –
CCN(CC)S(=O)(=O)c1ccc2c(c1)c(=O)c(C(=O)N(C)Cc1ccccc1)cn2C | – | – | – | · | · | ·
Cc1ccc(CC(=O)NCc2nc(-c3ccccc3)no2)cc1 | – | – | – | – | · | ·
COc1cccc(NC(=O)C2CCN(c3ccc(Sc4ccc(C)cc4)nn3)CC2)c1 | – | – | – | – | · | ·
CN(C)c1ncc(C(=O)NCc2ccccc2Cl)cn1 | – | –[12.7 µM] | – | – | · | ·
CCCN1C(=O)c2ccccc2NC1c1cc(OC)c(OC)c(OC)c1 (stereo not drawn) | – | – | – | – | – | –
COc1cc(-c2cc(-c3ccccc3)nc(SCC(=O)O)c2C#N)cc(OC)c1OC | – | 50µM | – | – | – | –
O=C(Nc1cccnc1)C1Cc2c(-c3cccc(F)c3)ccnc2O1 (stereo not drawn) | · | · | · | · | – | –
COc1ccc(/C=N\NC(=S)SCN2C(=O)C3CCC(C)(C2=O)C3(C)C)cc1 (stereo not drawn) | – | · | ? | · | – | ?
SMILES | HP1b chromo inh | G9a block | JMJD2A Tudor inh | BAZ2B inh | PI5P4K alpha inh | PLK1 PBD inh
CCc1cc(-c2n[nH]c(=S)n2Cc2ccccc2)cs1 | – | ? | 56.2µM | – | – | –
Cc1cc(C(=O)CSc2n[nH]c(N)n2)c(C)n1-c1cccc(F)c1 | – | ? | ? | 50µM | · | –
COc1ccc(CCN(C)C(=O)c2c(C)nn(-c3ccccc3)c2C)cc1OC | – | – | – | – | – | –
COc1ccc(-c2cc(C(F)(F)F)c3c(=O)n(-c4ccccc4)[nH]c3n2)cc1 | – | 13µM | 56µM | ? | – | –
O=c1c2cn[nH]c2[nH]c(=S)n1-c1cccc(Cl)c1 | – | 32µM | – | – | – | –
Cc1onc(-c2c(F)cccc2Cl)c1C(=O)Nc1cccc(S(=O)(=O)NCc2ccco2)c1 | – | 56µM | – | · | – | –
CCOC(=O)c1c(C)n(C)c2ccc(OCC(O)CNC(CC)CO)cc12 (stereo not drawn) | – | ? | – | – | – | –
c1ccc(NC2=Nc3cccc4cccc2c34)cc1 | – | 25µM | – | ? | – | –
O=C(Nc1ccc(N2CCC(c3ccccc3)C2)c(C(=O)O)c1)c1ccc(Cl)cc1 (stereo not drawn) | – | 10µM | ? | – | · | ·
COC(=O)c1cc(C)nc2c1c(=O)nc(SCc1cccc(C(F)(F)F)c1)n2C1CC1 | – | – | – | – | · | ·
CN1CCN(C2=C(Cl)C(=O)N(c3cccc(Cl)c3)C2=O)CC1 | – | ? | 18µM | – | – | –
COc1cc(/C=C(\C#N)C(=O)Nc2ccccn2)ccc1O | – | ? | – | – | -52 | –
Cc1cccc(C)c1NC(=O)C1CCCN1S(=O)(=O)c1cccc2nsnc12 (stereo not drawn) | – | – | – | – | · | ·
COc1ccc(CN2C(=O)C(CC(=O)NCCc3ccccn3)CC(C(=O)N3CCOCC3)=C2C)cc1 (stereo not drawn) | · | · | · | · | – | –
CCCCCCCCCCCCOCCOCCOCCOCCOCCOCCOCCOCCOCCO | · | –[12.7 µM] | · | · | · | ·
CC(=O)c1c(C)[nH]c(C(=O)N(C)CC(=O)Nc2ccc(Cl)c(C(F)(F)F)c2)c1C | – | – | – | – | – | –
CC1=CNC(=O)CC(C)(C)C1 | · | · | · | · | – | –
COc1cccc(C=Nc2cccc3c(=O)[nH][nH]c(=O)c23)c1O | – | – | – | – | – | –
CCCCN1C(=O)C2ON(c3ccccc3C)C(c3ccco3)C2C1=O (stereo not drawn) | – | –[12.7 µM] | – | – | · | –
CN1C=Nc2c(ncn2C2CCC(CO)O2)C1O (stereo not drawn) | · | · | · | · | – | –
Cc1cccc(OCC(=O)NCC(C)(C)N2CCOCC2)c1 | – | – | – | – | – | –
COc1ccc(C(=O)NCc2n[nH]c(=S)n2-c2ccccc2)cc1OC | – | ? | 6.3µM | – | · | –
CN(C)c1ccc(C(=O)Nc2c(C(=O)NC(C)(C)C)oc3ccccc23)cc1 | – | – | – | – | · | ·
O=C(Nc1ccccc1F)c1cc(S(=O)(=O)N2CCOCC2)cs1 | – | – | – | – | – | –
C#CCOCCOCCOCCNc1nc(N2CCN(C(=O)CCCCCCCCCCNC(=O)[C@@H](CCC(=O)O)n3cc(CCCCCN)nn3)CC2)nc(N2CCN(C(=O)CCCCCCCCCCNC(=O)[C@H](CCCCN)n3cc(C[C@@H](C)CC)nn3)CC2)n1 | – | –[2.33 µM] | 56µM | ? | -53 | –
O=c1c(-c2ccccc2)nc2cnc(Oc3cccc(Cl)c3)nc2n1C[C@H]1CCCO1 | · | –[0.501 µM] | · | · | · | ·
O=C1c2ccccc2-c2onc3c(N4CCN(CCO)CC4)cc(N4CCN(C(=O)c5ccco5)CC4)c1c23 | ? | 28µM | 25µM | 16µM | ? | –
O=C(O)c1ccccc1CSc1ncccc1C(=O)O | – | 20µM | 20µM | – | – | –
CCN1/C(=C2/SC(=S)NC2=O)Sc2ccccc21 | – | 8.9µM | – | – | ? | –

Compound activity: PubChem, National Center for Advancing Translational Sciences (NCATS)
